Reference: publication PMC4336329 (PLoS ONE, 2015)
The whole screen tested about 310,000 compounds, of which about 14,000 (4.5%) showed an effect of 50% or more. Effects have a minus sign here. Many of the other results were omitted from the sample, so strong results are more common in it than they were.

The molecules below were run against human ether-à-go-go-related gene (hERG) potassium channel (human, UniProt Q12809) (assay: primary screen, population patch clamp on CHO cells stably expressing hERG; higher = less effect of the substance).
human ether-à-go-go-related gene (hERG) potassium channel, sequence (Q12809 whole entry, looked up): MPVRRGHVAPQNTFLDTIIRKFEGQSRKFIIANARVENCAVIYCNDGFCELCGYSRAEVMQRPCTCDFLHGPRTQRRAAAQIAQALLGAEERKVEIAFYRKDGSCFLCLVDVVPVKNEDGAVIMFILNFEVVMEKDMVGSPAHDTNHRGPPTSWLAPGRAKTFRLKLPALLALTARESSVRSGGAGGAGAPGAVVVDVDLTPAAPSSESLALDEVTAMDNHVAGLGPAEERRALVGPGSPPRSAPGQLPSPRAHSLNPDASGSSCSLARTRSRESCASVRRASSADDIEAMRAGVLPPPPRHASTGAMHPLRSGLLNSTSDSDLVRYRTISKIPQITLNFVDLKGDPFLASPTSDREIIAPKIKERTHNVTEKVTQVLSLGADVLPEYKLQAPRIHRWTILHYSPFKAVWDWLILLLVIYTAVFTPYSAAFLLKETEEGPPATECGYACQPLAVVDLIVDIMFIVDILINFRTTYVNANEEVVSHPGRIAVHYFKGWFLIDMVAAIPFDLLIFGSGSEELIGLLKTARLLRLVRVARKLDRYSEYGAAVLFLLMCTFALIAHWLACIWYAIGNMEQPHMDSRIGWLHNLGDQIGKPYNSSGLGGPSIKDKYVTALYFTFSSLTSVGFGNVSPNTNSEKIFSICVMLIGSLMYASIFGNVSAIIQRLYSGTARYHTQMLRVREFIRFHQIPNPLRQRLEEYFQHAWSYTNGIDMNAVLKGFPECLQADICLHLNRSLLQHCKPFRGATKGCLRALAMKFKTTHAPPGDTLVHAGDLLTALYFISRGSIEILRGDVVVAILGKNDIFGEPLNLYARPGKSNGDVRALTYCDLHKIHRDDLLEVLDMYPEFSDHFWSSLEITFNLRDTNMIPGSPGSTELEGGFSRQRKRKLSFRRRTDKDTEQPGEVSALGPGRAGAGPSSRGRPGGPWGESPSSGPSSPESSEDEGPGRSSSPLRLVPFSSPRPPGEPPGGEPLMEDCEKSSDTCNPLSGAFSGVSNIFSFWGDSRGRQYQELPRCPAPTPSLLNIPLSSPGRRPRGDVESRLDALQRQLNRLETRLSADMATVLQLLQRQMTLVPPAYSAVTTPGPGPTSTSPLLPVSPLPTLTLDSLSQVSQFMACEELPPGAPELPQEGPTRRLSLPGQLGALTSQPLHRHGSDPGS
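Also: peak tail current of the secondary pulse compared with the same well before compound.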

Row | SMILES | hERG current change (%, negative = inhibition) at 10uM
1 | COc1ccc(CCN(C(=O)c2ccco2)C(C(=O)NC2CCCC2)c2ccncc2)cc1OC (stereo not drawn) | -55%
2 | COc1cccc(C=NCC(C)N=Cc2cccc(OC)c2O)c1O (stereo not drawn) | 3.33%
3 | CCSc1nnc(-c2cccc(S(=O)(=O)N(C)C)c2)n1-c1cc(OC)ccc1OC | -49.8%
4 | CCOc1ccc(S(=O)(=O)N(CC)CC(=O)NCc2cccnc2)cc1 | -38%
5 | COC(=O)C1CCN(C(=O)c2ccccc2NC(C)=O)CC1 | 16.8%
6 | CCOC(=O)N1CCN(Cc2nc(-c3ccccc3)no2)CC1 | 2%
7 | CSc1ccc(/C=C(\C#N)C(=O)NC2CCCCC2C)cc1 (stereo not drawn) | -21.7%
8 | COc1cccc(CN(C)C(=O)c2ccc(N3CCCC3)c([N+](=O)[O-])c2)c1 | -45.3%
9 | O=C(c1ccccc1)c1ccccn1 | 2.58%
10 | Cc1nc(CNC(=O)CC2C(=O)NCCN2Cc2cccc(Oc3ccccc3)c2)cs1 (stereo not drawn) | 10.4%
11 | COc1ccc(C(CCN2CCN(c3ccccc3)CC2)c2c(O)cc(OC)cc2OC)cc1 (stereo not drawn) | -30.5%
12 | Cc1ccc(C)c(C(=O)CSc2n[nH]c(-c3ccncc3)n2)c1 | -0.0279%
13 | Cc1ccc(S(=O)(=O)N2CCN(C(=O)COC(=O)CCOc3ccccc3)CC2)c(C)c1 | 1.16%
14 | Cl.OC(COc1ccc2c(c1)OCO2)CN1CCN(c2ccc(F)cc2)CC1 (stereo not drawn) | -66.1%
15 | COc1cc(/C=N/NC(=O)c2ccc(Cl)cc2)ccc1OCC(=O)N1CC(C)OC(C)C1 (stereo not drawn) | -18.3%
16 | COc1ccc(-n2c(Cc3ccccc3)nnc2SCC(=O)N2CCCc3ccccc32)cc1 | -53.9%
17 | Cc1ccc2cc(C=C(C#N)C#N)c(N3CCCCC3)nc2c1 | 15.3%
18 | CCCCc1ccc(N=N/C(C(=O)Nc2cc(OC)c(NC(C)=O)cc2OC)=C(/C)O)cc1 | 14.2%
19 | O=[N+]([O-])c1cccc(S(=O)(=O)c2ccc(NCCOCCO)c([N+](=O)[O-])c2)c1 | -38.3%
20 | CCCn1c(SCC(=O)N2CCN(C(=O)c3ccco3)CC2)nc2ccccc2c1=O | -82.8%
21 | O=C(COC(=O)Cc1ccc(-c2ccccc2)cc1)NCc1ccccc1 | 20.8%
22 | Cc1[nH]c2c(C(=O)N3CCCC(CCC(=O)NCc4ccccc4F)C3)cccc2c1C (stereo not drawn) | 3.39%
23 | Cc1sc2ncnc(Nc3ccccc3)c2c1C | 2.79%
24 | CCn1c(C)nc2cc(S(N)(=O)=O)ccc21 | 21.9%
25 | CN(Cc1ccccc1F)c1nc(-c2cccnc2)nc2ccccc12 | 3.92%
26 | Cc1ccccc1C(=O)N1CCN(c2ccc(NC(=O)c3ccco3)cc2Cl)CC1 | -43.2%
27 | Cc1cc(C)c2nc(-c3ccccn3)cc(C(=O)n3cccn3)c2c1 | 22.9%

Row | SMILES | hERG current change (%, negative = inhibition) at 10uM
28 | CCCCCC(=O)N1CCN(CCN=CC2=C(O)CC(c3ccc(OC)c(OC)c3)CC2=O)CC1 (stereo not drawn) | -78.8%
29 | O=C(Nc1oc2ccccc2c(=O)c1-c1ccc(Br)cc1)c1ccco1 | -52.5%
30 | CC(C)(C)c1cc(CN2CCN(CCO)CC2)cc(C(C)(C)C)c1O | -19%
31 | Cc1cccc(C(=O)N[C@@H](C)C(=O)N2CCN(c3ncccn3)CC2)c1 | -3.21%
32 | Cc1nonc1OC(C)CNc1ccc([N+](=O)[O-])cc1 (stereo not drawn) | -58.7%
33 | CCC(C)NCCCOc1cc(Cl)ccc1Cl.O=C(O)C(=O)O (stereo not drawn) | -42.3%
34 | N#Cc1cc2cc3c(cc2nc1NCCNC(=S)NCCCN1CCOCC1)OCO3 | 14.2%
35 | O=S(=O)(c1ccc(F)cc1)N1CCN(c2nc(-c3cccnc3)nc3ccccc23)CC1 | -72%
36 | O=S(=O)(Nc1c(O)ccc2ccccc12)c1cccc2ccccc12 | 6.79%
37 | CC(OC(=O)Cn1cnc2c1c(=O)n(C)c(=O)n2C)C(=O)NC1CCCCC1C (stereo not drawn) | 15.4%
38 | COc1ccc(NS(=O)(=O)c2ccc(NC(=O)Cc3cccs3)cc2)cc1 | 12.7%
39 | CCOC(=O)C1CCN(C(=O)CCc2c(C)nc3cc(-c4ccc(OC)cc4OC)nn3c2C)CC1 | -70.7%
40 | COc1ccc(C(=O)NCC(=O)N/N=C/c2cccc(OC(=O)c3ccco3)c2)cc1OC | 21.6%
41 | CCOc1nc(NCCN2CCOCC2)nc(NC(C)C)n1 | -9.84%
42 | O=C(NC1CCN(Cc2ccccc2)CC1)C1CCCN(c2nnc(-n3cccc3)s2)C1 (stereo not drawn) | -69.8%
43 | CCN(CC)CCCNC(=O)c1cn(C)c2ccc(S(=O)(=O)N(C)C3CCCCC3)cc2c1=O | -24.8%
44 | Br.C=CCn1c(C)csc1=Nc1ccccc1C | 4.02%
45 | CN(CC(=O)Nc1ccc(Cl)c(C(F)(F)F)c1)C(=O)/C=C/c1ccco1 | 5.99%
46 | Cc1ccc(CC(CC(=O)Nc2cccc(C(F)(F)F)c2)C(=O)O)cc1 (stereo not drawn) | 18%
47 | Cc1ccc(CN(C)C(=O)C2CCC(=O)N(C3CCCCCC3)C2)cc1 (stereo not drawn) | 7.71%
48 | C=CCn1c(SCC(=O)c2cccs2)nc2sc(CC)cc2c1=O | -4.31%
49 | O=C(NCC(O)c1ccc([N+](=O)[O-])cc1)c1cccc(S(=O)(=O)N2CCOCC2)c1 (stereo not drawn) | -13%
50 | COc1ccc(CC(=O)NCc2nnc(SCc3ccc(C)cc3)n2C)cc1 | 5.49%
51 | N#Cc1nc(-c2ccco2)oc1N1CCN(C(c2ccccc2)c2ccccc2)CC1 | -0.82%
52 | N#CCc1c(C#N)c(N)nc(N2CCCC(CO)C2)c1C#N (stereo not drawn) | 1.82%
53 | Cc1cccc(-n2c(Cc3ccccc3)nnc2SCc2ccc([N+](=O)[O-])cc2)c1 | -37.6%
54 | NS(=O)(=O)c1cc(C(=O)OCC(=O)Nc2ccccc2[N+](=O)[O-])ccc1Cl | -6.13%
